# Screening data from PubChem BioAssay.
# HCMV inh: human cytomegalovirus inhibition. AID 1259415. activity change, negative = inhibition, % at 57.5 µM. HFF cells, HCMV-luciferase reporter, 72 h; hits give low values. hit rate 4.5% among 410,000; in the data active = activity change below about -60%; inconclusive = no clear call, values can overlap the other calls; inactive = above about -39%
#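 Two-dose cell screen: HFF monolayers treated with compounds and infected with luciferase-expressing HCMV at 1 PFU/cell, 72 h at 37C, then lysed for luciferase measurement.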
# MARV entry inh: Marburg virus entry inhibition | Potency, µM (titrated, usually from 37.8 µM), inactives show at the highest dose activity change, negative = inhibition, actives largely listed as inhibitors | AID 540276 | hit rate 1.8% among 300,000 | Marburg virus pseudotyped entry inhibition, cell reporter; calls by dose curve; tested in HEK293 cells; note: potency is the fitted concentration of half-maximal effect
# Lassa entry inh: Lassa virus entry inhibition; Lassa virus pseudotype entry inhibition, cell reporter; Potency, µM (highest dose often 37.9 µM), for the others: at the highest dose activity change, negative = inhibition, most hits filed as inhibitors; hit rate 1.2% among 300,000; calls by dose curve; tested in HEK293 cells; note: potency is the fitted concentration of half-maximal effect; nearly all actives have a fitted effect of over 50% in size
# Pf growth 96h: P. falciparum growth inhibition at 96 hours; Potency, µM (series often up to 28.7 µM), for inactives: at the highest dose activity change, negative = inhibition, hits mostly inhibitors; P. falciparum luciferase reporter growth, 96 h; hit rate 6.9% among 320,000; note: potency is the fitted concentration of half-maximal effect
#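 Delayed-death screen, second-generation endpoint: infected erythrocytes, 2% hematocrit, 0.05% parasitemia final; 96 hours at 37 C, 5% CO2; luciferase detection reagent; luminescence decrease equals reduced growth.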
# HCV inhibitor: inhibitors of hepatitis C virus infection; Potency, µM (highest dose often 41.8 µM), for the others: at the highest dose activity change, negative = inhibition, usual class: inhibitors; Huh7.5.1 HCVcc-Cre infection, luciferase reporter, 44 h; hit rate 3.4% among 340,000; note: potency is the fitted concentration of half-maximal effect
#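 Cells (1,000/well) were plated 4 h before compound, then infected with HCVcc-Cre virus (~0.5 moi). After 44 h further culture, infection was read as luciferase luminescence following a 15 min substrate incubation at room temperature.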
# Pf growth 48h: inhibits P. falciparum growth in the first generation, 48 h; Potency, µM (highest dose often 28.7 µM), without a hit: at the highest dose activity change, negative = inhibition, actives largely listed as inhibitors; hit rate 5.9% among 310,000; AID 504832; P. falciparum luciferase growth in erythrocytes, 48 h; note: potency is the fitted concentration of half-maximal effect
#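 Luciferase-expressing P. falciparum in infected erythrocytes (2% hematocrit, 0.1% parasitemia final) in RPMI 1640/0.5% Albumax were exposed to compound for 48 hours at 37 C, 5% CO2; growth read as luminescence.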
# An asterisk follows results filed as active; ? = inconclusive; . = no result given; [ ] = remark or other dose. Shown are actives, neighbours in structure and some others; about 14% of the full set was active somewhere. Unless noted, calls come from the whole dose curve; as a rule, active = well fitted inhibition curve with a large enough effect; inconclusive = small, poorly fitted or top-dose-only effect, or another doubt; inactive = no such curve, though single readings can be large or run the other way. % is set by controls: 0 for no effect and ±100 for the full control effect.
SMILES,HCMV inh,MARV entry inh,Lassa entry inh,Pf growth 96h,HCV inhibitor,Pf growth 48h
O=C(Nc1ccc(Oc2ccccc2)cc1)c1ccc(F)c(S(=O)(=O)N2CCN(c3ccccc3F)CC2)c1,-79*,.,?,.,.,.
O=C(O)CC/C(=N\Nc1ccc(S(=O)(=O)N2CCOCC2)cc1[N+](=O)[O-])c1cccs1,0,-29%[46.1 µM],-21%,12µM*,-1%,6.6µM*
COc1ccc(NC(=S)N2CCN(c3ccccn3)CC2)cc1OC,21,4%,0%,7.4µM*,-3%,-14%
CCCc1sc(N/N=C/c2ccccn2)nc1-c1ccc(F)cc1,.,?,?,31%,?,2.6µM*
COC(=O)C1CCN(C(=O)COC(=O)c2cc(-c3ccccc3)nc3ccc(OC)cc23)CC1,.,.,.,?,17%,13µM*
CCOCCCNC(=O)/C(C#N)=C/c1ccc(Cl)c([N+](=O)[O-])c1,-102*,?,2%,9%,?,-10%
Cc1cccn2c(=O)c3cc(C(=O)NCC4CCCO4)c(=N)n(CC4CCCO4)c3nc12 (stereo unspecified),-70*,?,14%,-6%,6%,-21%
Cc1ccc(C(=O)Nc2nc(-c3ccccn3)cs2)cc1S(=O)(=O)N1CCOCC1,-97*,.,.,0.47µM*,5.6µM*,1.7µM*
Cc1cccc(N2CCN(C3=NC(=O)C(=C4CCCCC4)S3)CC2)c1,?,-39%,6%,34%,?,10µM*
OCCN1CCN(C(=S)Nc2cccc(C(F)(F)F)c2)CC1,-7,-16%[46.1 µM],12%[46.1 µM],97%,1%,-9%
Oc1ccc(Nc2nc(-c3ccc(O)cc3)cs2)cc1,12,-17%,?,-23%,10µM*,-50%
O=C(Nc1ccc(N2CCN(C(=O)c3ccccc3)CC2)cc1)c1cccs1,74,-2%[46.1 µM],?,27%,2%,-14%
COc1ccc(C2/C(=C(/O)c3ccc4c(c3)CC(C)O4)C(=O)C(=O)N2CCCN2CCOCC2)cc1 (stereo unspecified),-6,3%[46.1 µM],?,32%,7%,13%
Cc1cccn2c(=O)c3cc(C(=O)NC4CCCC4)c(=N)n(CC4CCCO4)c3nc12 (stereo unspecified),-38,-1%[46.1 µM],17%,-19%,-1%,?
Nc1ccc(Cn2ccc3c4c(N)nc(N)nc4ccc32)cc1,-99*,?,?,.,?,.
CCC(=O)N1CCc2cc(S(=O)(=O)NCCC(=O)Nc3ccc(C)cc3)ccc21,-3,15%[46.1 µM],17%[46.1 µM],.,.,.
CC(=O)Nc1ccc(Nc2nc(C(F)(F)F)nc3c2nnn3Cc2ccccc2Cl)cc1,-72*,-28%[46.1 µM],-5%[46.1 µM],?,?,0%
CN(C)c1ccc(C(=O)N/N=C/c2ccccn2)cc1,85,.,.,9.3µM*,-9%,-29%
O=C1C2=C(C(=O)c3ccccc31)[C@H]1O[C@](c3ccsc3)(Cc3c1ccc1ccccc31)O2,.,15%[14.2 µM],.,.,.,.
COc1cc2c(cc1CNC[C@H]1O[C@@H](n3ccc(N)nc3=O)[C@H](O)[C@@H]1O)OCO2,-17,.,.,.,.,.
O=C1CCCN2N=C(SCC(=O)Nc3cccc(Cl)c3)SC2=N1,-81*,-27%[46.1 µM],-23%[46.1 µM],82%,?,?
CCC(C)NC(=O)CN(c1ccc(OC)cc1)S(=O)(=O)c1ccccc1 (stereo unspecified),-10,?,18%,?,7%,16%
CN(C(=O)Cn1c(=O)oc2cc(S(=O)(=O)N3CCCC3)ccc21)C1CCCCC1,-28,.,.,3%,-3%,-24%
CCC(=O)N1[C@H](C(=O)NC2CCCC2)[C@@H](CO)[C@@H]2Cn3c(cccc3=O)[C@@H]21,-6,.,.,.,.,.
O=S(=O)(c1ccc(Cl)c(C(F)(F)F)c1)N1CCN(CC(O)COc2ccccc2F)CC1 (stereo unspecified),-13,-6%[46.1 µM],-19%,?,11%,?
O=C(CCN1C(=O)/C(=C/c2ccc(F)cc2)SC1=S)N[C@@H](CO)Cc1ccccc1,-64*,.,.,?,?,35%
